SRC2 inh: inhibition of GAL4-SRC2 driven luciferase reporter, primary screen, SRC2 inhibitor project, cell-based, luminescence; HEK293 GAL4-SRC2 luciferase reporter; 0.17% of 370,000 active; AID 651957, 2012; inhibition, % at 9 µM; Nuclear receptor coactivator 2 (Homo sapiens), Q15596;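 active means inhibition above the mean inhibition of all tested compounds plus 3 SD, set per campaign, cut at about 52% in these data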;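 further: 0% = DMSO treated cells and 100% = cells given Gossypol at 36 µM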
NCOA3 inh: SRC3 coactivator transcriptional activity inhibitors, primary screen, cell-based, luminescence; HEK293 GAL4-SRC3 luciferase reporter; inhibition, % at 3.6 µM; 0.17% of 360,000 active;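 active means inhibition above a per-campaign cutoff, the mean of all compounds plus 3 SD, cut at about 60% in these data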;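 further: 0% = DMSO-treated cells and 100% = gossypol-treated cells at 36 µM; higher means less SRC3-driven luciferase light from the GAL4 reporter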
NR5A2 inv ag: LRH-1 (NR5A2) inverse agonists, primary screen, cell-based, luminescence, HEK293T, StAR-luciferase reporter | Nuclear receptor subfamily 5 group A member 2 (Homo sapiens), O00482 | LRH-1 transfected, 24 h | inhibition, % at 3.6 µM | 0.13% of 360,000 active;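 active means inhibition above the mean inhibition of all tested compounds plus 3 SD, cut at about 73% in these data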;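 further: 0% = DMSO wells and 100% = reporter-only cells lacking LRH-1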
NR2F2 inh: NR2F2 transcriptional activity inhibitors, primary screen, cell-based, luciferase reporter, HEK293T, luminescence; COUP transcription factor 2 (Homo sapiens), P24468; HEK293T NGFI-A luciferase reporter; inhibition, % at 8.6 µM; 0.7% of 370,000 active;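 active means inhibition above a per-plate cutoff, mean inhibition of test wells between control levels plus 3 SD, cut at about 38% in these data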;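 further: cells cotransfected with COUP-TFII expression vector driving the NGFI-A reporter; 0% = median of COUP-TF2 test wells and 100% = reporter-only cells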
Target sequence (P24468 whole entry, looked up): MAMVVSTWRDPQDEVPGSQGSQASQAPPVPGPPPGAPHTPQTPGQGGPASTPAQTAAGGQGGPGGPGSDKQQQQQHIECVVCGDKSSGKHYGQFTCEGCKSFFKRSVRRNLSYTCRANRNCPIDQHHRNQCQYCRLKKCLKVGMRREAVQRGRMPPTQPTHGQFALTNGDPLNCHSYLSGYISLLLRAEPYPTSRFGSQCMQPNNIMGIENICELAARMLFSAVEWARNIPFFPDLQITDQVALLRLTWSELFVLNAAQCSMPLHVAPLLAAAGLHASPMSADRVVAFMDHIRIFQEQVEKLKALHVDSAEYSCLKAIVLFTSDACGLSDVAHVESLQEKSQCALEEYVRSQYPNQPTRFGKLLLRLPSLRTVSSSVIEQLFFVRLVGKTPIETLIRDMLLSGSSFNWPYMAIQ
GalR3 antag: GalR3 antagonists in HEK293 cells, primary screen, cell-based, fluorescence readout; inhibition, % at 3 µM; 0.44% of 360,000 active; HEK293 GalR3-CNG cAMP membrane potential fluorescence; galR3 body fused to GalR1 C-terminus; Galanin receptor type 3 (Homo sapiens), O60755;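 active means inhibition above the screen-wide average plus 3 SD, cut at about 13% in these data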;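 further: forskolin and galanin both at EC90 stimulate the cells; cAMP rise reported by CNG channel membrane potential dye signal; 0% = forskolin plus galanin with DMSO and 100% = forskolin alone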
Target sequence (O60755 1-299 limits assumed): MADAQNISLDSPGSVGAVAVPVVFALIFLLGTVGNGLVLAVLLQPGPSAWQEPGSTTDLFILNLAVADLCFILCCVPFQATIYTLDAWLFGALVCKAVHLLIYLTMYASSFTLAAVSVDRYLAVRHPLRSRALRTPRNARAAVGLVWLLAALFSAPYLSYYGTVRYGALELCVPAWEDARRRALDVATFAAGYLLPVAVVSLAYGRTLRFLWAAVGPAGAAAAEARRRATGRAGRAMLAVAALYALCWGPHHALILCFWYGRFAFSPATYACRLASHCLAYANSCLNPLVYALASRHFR
NCOA1 inh: SRC1 coactivator transcriptional activity inhibitors, primary screen, cell-based, luminescence. 0.12% of 360,000 active. HEK293 GAL4-SRC1 luciferase reporter. AID 588354, 2011. inhibition, % at 3.6 µM. Nuclear receptor coactivator 1 (Homo sapiens), Q15788;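 active means inhibition above the campaign mean plus 3 SD, with each screening campaign given its own cutoff, cut at about 60% in these data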;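 further: 0% = DMSO treated cells and 100% = gossypol at 36 µM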
VP16 Luc counter: Gal4-VP16 luciferase reporter inhibitors, counter-screen for COUP-TFII antagonist project, cell-based, luminescence, HEK293; inhibition, % at 8.5 µM; 25% of 2,500 active; AID 687007, 2013; shares compounds with NR2F2 inh; in the data active means inhibition above about 13%
COUP-TFII conf: NR2F2 transcriptional activity inhibitors, confirmation, cell-based, luciferase reporter, HEK293, triplicate; shares compounds with NR2F2 inh; HEK293 NGFI-A luciferase reporter, luminescence; inhibition, % at 8.5 µM; 45% of 2,500 active; AID 687008, 2013;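 active means mean inhibition over three repeats above a set limit taken from the earlier primary screen, cut at about 38% in these data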;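 further: 100% = cells given the luciferase reporter alone without the COUP-TF2 vector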
The depositor's hits bear a star; . = no result shown; ! = repeats disagree. The list is not random: actives were taken first. Their share in the collection is about 1.1%.

SMILES | SRC2 inh | NCOA3 inh | NR5A2 inv ag | NR2F2 inh | GalR3 antag | NCOA1 inh | VP16 Luc counter | COUP-TFII conf
CCC(=O)OCCNc1cc(SCCC(=O)OC)c2nonc2c1[N+](=O)[O-] | -24 | 18 | -23 | -19 | 4 | 5 | . | .
CN(CCO)c1cccc2c1S(=O)(=O)N(Cc1cn(Cc3ccccc3C(F)(F)F)nn1)Cc1ccccc1O2 | 8 | . | . | 19 | . | . | . | .
CC(C)(C)c1ccc(C(=O)N2CCC2(C)C(=O)Nc2cnc3ccccc3c2)cc1 (stereo not drawn) | 1 | 10 | -9 | 21 | 3 | 3 | . | .
NC(=Nc1nc(-c2ccccn2)cc2ccccc12)c1ccccn1 | -69 | 81* | 57 | 42* | -5 | 71* | -8 | -2
C=CC[n+]1c(-c2ccc(C)cc2)csc1Nc1ccc(NC(C)=O)cc1 | 84* | 37 | 38 | 52* | -8 | 26 | 83* | 81*
CC(=O)Nc1ccc(-c2ccnc3c2CC(C)(C(=O)NCc2ccco2)O3)cc1 (stereo not drawn) | 1 | 10 | 23 | 2 | -7 | 9 | . | .
CCN(CC)S(=O)(=O)c1ccc(/C=C/C(=O)Nc2cccc(F)c2)cc1 | 11 | -13 | -8 | 38* | -5 | -17 | -69 | 4
O=C(Nc1nonc1NC(=O)c1cccs1)c1cccs1 | 14 | 30 | 49 | 49* | -8 | 30 | 4 | 34
CCN(c1ccc(OC)cc1)c1ncnc2nc[nH]c12 | 49 | 49 | 22 | 38* | 4 | 66* | 3 | 17
Cc1nccn1CCOc1ccccc1Cl | -26 | 4 | 4 | 68* | 5 | -8 | 2 | 8
O=C(Nc1c(F)cccc1F)c1cnc(N2CCN(c3ccccn3)CC2)c2ccccc12 | 1 | 32 | 46 | 29 | -1 | 15 | . | .
O=S1(=O)CC2c3ccccc3CN2CN1Cc1ccc(F)cc1 (stereo not drawn) | -16 | . | . | -9 | . | . | . | .
COCC1CCN(C(=O)c2cc(COc3ccc(F)cc3Cl)on2)C1 (stereo not drawn) | -22 | -56 | -49 | -12 | -1 | -17 | . | .
COc1ccc(S[C@]2(C(=O)N3CCOCC3)CC(=O)N(C(=O)C3CC3)[C@@H]2c2ccc(OC)cc2)cc1 | 18 | . | . | 8 | . | . | . | .
Cc1cc(Cl)ccc1OCC(=O)Nc1ccncc1 | -5 | 0 | 22 | 40* | 55* | -9 | -28 | 23
CCOc1ccc(CCNC(=O)c2cc3sccc3n2Cc2ccccc2)cc1OCC | . | . | . | 40* | . | . | -5 | 18
CCOc1ccc(-c2cc(CCCC(=O)Nc3cc(OC)ccc3OC)no2)cc1 | 73* | 15 | 17 | 67* | -8 | 4 | 38* | 32
CN(C)S(=O)(=O)c1cccc(C(=O)N/N=C\c2ccccc2)c1 | -64 | . | . | -39 | . | . | . | .
CCC(C#Cc1ccccc1)N(C)C(N)=NC(=O)/C=C/c1ccccc1 (stereo not drawn) | . | . | . | 0 | . | . | . | .
Cc1cc(C(C)(C)C)cc(C)c1C[n+]1ccc2ccccc2c1 | 1 | 56 | 61 | 66* | -4 | 44 | 27* | 55*
Cc1cc(/C=C2\SC(=O)N(C)C2=O)c(C)n1-c1ccc(O)cc1 | 4 | 5 | 10 | 50* | -10 | 25 | -78 | 23
O=C(CCCCCN1C(=O)C2C3C=CC(C3)C2C1=O)Nc1ccc2ncccc2c1 (stereo not drawn) | -2 | . | . | 3 | . | . | . | .
O=C(CCCc1nc(-c2ccccc2)no1)NC1CCCC1 | 10 | 7 | 3 | -4 | -2 | -17 | . | .
COc1ccc(-c2csc(C(C)(O)c3cccc(OC)c3)n2)cc1 (stereo not drawn) | 29 | 5 | 15 | 36 | -4 | -23 | . | .
Cc1ccc(-n2c(SCC(=O)N/N=C/C=C\c3ccccc3[N+](=O)[O-])nnc2-c2ccccc2)cc1 | 6 | . | . | -1 | . | . | . | .
SMILES | SRC2 inh | NCOA3 inh | NR5A2 inv ag | NR2F2 inh | GalR3 antag | NCOA1 inh | VP16 Luc counter | COUP-TFII conf
CC(=O)/C(N=Nc1ccc2c(c1)OCCO2)=C(\C)O | 45 | 57 | 35 | 68* | -7 | 43 | -122 | -36
COc1ccc(C=C2CS(=O)(=O)CC(=Cc3ccc(OC)cc3)C2=O)cc1 | 3 | 40 | 53 | 71* | -2 | 36 | 47* | 65*
COc1cc(C=NN2CCN(C(c3ccccc3)c3ccccc3)CC2)cc(OC)c1OC(C)=O | 12 | . | . | 12 | . | . | . | .
COC(=O)c1c(C)n(-c2ccccc2)c2ccc(O)cc12 | 7 | 3 | 34 | 37 | -7 | -4 | . | .
COC1CC(C)C(OC)c2cc(O)cc(c2O)NC(=O)C(C)=CC=CC(C)C(OC(N)=O)C(C)=CC(C)C1OC (stereo not drawn) | 11 | 55 | 23 | -23 | -5 | 34 | . | .
O=C1[C@@H](C2CC2)[C@@H]2c3ccccc3C=NN2[C@@H]2c3ccccc3C=NN12 | 1 | . | . | -13 | . | . | . | .
Nn1cnnc1SCC(=O)Nc1ccc(C2CCCCC2)cc1 | -6 | -41 | -40 | -8 | -1 | -38 | . | .
COC(=O)[C@]12C[C@H](CC(=O)NCCC(C)C)C(=O)N(Cc3cccc4ccccc34)C1=C[C@H](C(C)C)O[C@@H]2C1CC1 | 12 | . | . | -4 | . | . | . | .
Cc1ccc(-n2nc3c(=O)n(C(C)C(=O)NCc4ccccc4Cl)nc(C)c3c2C)cc1 (stereo not drawn) | 12 | -4 | 27 | 47* | -4 | -11 | 5 | 39*
O=c1c2ccccc2oc2cc(C#CC3(O)CCCCC3)ccc12 | 50 | 62* | 53 | 69* | 2 | 65* | 5 | 67*
Cc1ccc2oc(-c3cccc(NC(=S)NC(=O)/C=C/c4ccco4)c3)nc2c1 | -7 | 4 | 17 | 47* | 3 | -22 | -31 | -13
CC(C)c1ccc(CC(=O)N2CCC2(C)C(=O)Nc2cnc3ccccc3c2)cc1 (stereo not drawn) | 0 | 3 | -11 | 45* | -9 | -4 | -3 | 11
COc1cccc(CN[C@@H]2CC[C@@]34CCCN3C(=O)CCC[C@H]4C2)c1 | . | . | . | -9 | . | . | . | .
CCOC(=O)[C@@]12CCCC3=C1N(CCC3)C(=O)[C@H]2CC(=O)NCc1cccs1 | 8 | . | . | 15 | . | . | . | .
COc1ccc(-c2nnc(SCC(=O)NN=C(C)c3cccc4ccccc34)n2-c2ccc(C)cc2)cc1 | 7 | . | . | 6 | . | . | . | .
